Compound activity: PubChem BioAssay, National Center for Advancing Translational Sciences (NCATS)
GLP1R cytotox: cytotoxicity counter-screen for GLP-1 receptor inverse agonists; Potency, µM (titrated, usually from 38.3 µM), most hits filed as inhibitors; AID 624418; HEK293 cAMP-luciferase reporter cells, luminescence, 24 h; 410,000 compounds, 0.13% hits;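 further: loss of luciferase light is scored as toxicity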
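Quantitative HTS format, 1536 wells, 200 cells/uL seeded. Compounds: 23 nL, 24 h, 37 °C. Detection: luciferase reagent, luminescence at 12 min RT; decreased signal taken as cytotoxic.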
GLP-1R inv ag: GLP-1 receptor (human) inverse agonism | P43220 | HEK293 GLP-1R CRE-luciferase, luminescence, 24 h; GLP-1R form is constitutively active | Potency, µM (series often up to 38.3 µM), usual class: inhibitors | AID 624417 | 410,000 compounds, 1.6% hits; further: nearly all actives have a fitted effect of over 55% in size
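Luminescence readout: a drop in cAMP-driven luciferase signal flags inverse agonism at a constitutively active GLP-1R stably expressed in HEK293. Compound exposure lasted 24 hr at 37 deg C, 5% CO2.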
GLP-1R agonist: agonists of human GLP-1 receptor; P43220; HEK293 GLP-1R CRE-luciferase, luminescence, 4-6 h; cells express a hypersensitive GLP-1R form; Potency, µM (series often up to 45.6 µM), most hits filed as activators; 380,000 compounds, 0.007% hits; AID 624172
PTHR1 agonist: activates the human parathyroid hormone receptor PTHR1 | Q03431 | 410,000 compounds, 0.075% hits | HEK293 GP2 PTHR1 cells, GloSensor cAMP luminescence, 1 h | AID 743266 | Potency, µM (highest dose often 115 µM), most hits filed as activators; further: nearly all actives have a fitted effect of over 55% in size
Target sequence (Q03431 whole entry, looked up): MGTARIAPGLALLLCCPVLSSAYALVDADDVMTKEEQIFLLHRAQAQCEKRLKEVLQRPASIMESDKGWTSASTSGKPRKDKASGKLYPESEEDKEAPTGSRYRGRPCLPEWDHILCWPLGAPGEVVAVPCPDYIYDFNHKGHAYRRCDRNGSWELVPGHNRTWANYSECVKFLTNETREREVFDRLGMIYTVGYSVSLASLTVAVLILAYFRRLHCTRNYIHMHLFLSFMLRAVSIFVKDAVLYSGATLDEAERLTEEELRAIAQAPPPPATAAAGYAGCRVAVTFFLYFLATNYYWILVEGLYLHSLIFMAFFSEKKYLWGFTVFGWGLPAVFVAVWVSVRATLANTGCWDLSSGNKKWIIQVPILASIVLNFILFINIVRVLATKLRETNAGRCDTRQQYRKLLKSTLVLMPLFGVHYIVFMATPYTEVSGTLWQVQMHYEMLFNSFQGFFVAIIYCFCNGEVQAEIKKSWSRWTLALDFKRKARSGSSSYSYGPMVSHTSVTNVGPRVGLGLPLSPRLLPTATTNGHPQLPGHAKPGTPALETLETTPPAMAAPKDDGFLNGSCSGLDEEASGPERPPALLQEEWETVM
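HEK-293-derived GP2 cells expressing PTHR1 and a GloSensor cAMP reporter, 3,000/well, plated overnight, given luciferin plus IBMX (each 0.5 mM as added) for 1 h at 37 °C, then compound for 1 h at 37 °C. Luminescence was read after 15 min at room temperature.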
Large screens that a line does not name were inactive. Hits are enriched below; roughly 1.7% of the tested compounds scored in any of these assays. The call rests on the fitted dose curve; in most records, active means well fitted curve in the direction sought with a large enough effect; inconclusive means small, poorly fitted or top-dose-only effect, or another doubt; inactive means no such curve, though single readings can be large; an effect the other way counts as inactive or inconclusive.

CCOC(=O)C1CCN(c2nc3ccccc3nc2C(C#N)C(=O)OCCOC)CC1 (configuration not stated)	none
COc1cc(NC(=O)c2ccccc2)c(OC)cc1NC(=O)CN1CCOCC1	none
O=C(/C=C\Nc1ccc2c(c1)OCO2)c1cccs1	GLP-1R inv ag 2.2µM
OC(CNCCc1ccc(Cl)cc1)COc1cc(Cl)ccc1Cl (configuration not stated)	GLP1R cytotox inconclusive, GLP-1R inv ag 10µM
NCCSc1c(-c2ccc(F)cc2)[nH]c2ccccc12	GLP-1R inv ag 10µM
Cc1cccc(/C=N/NC(=O)c2ccccc2OCc2cccc(Br)c2)n1	GLP1R cytotox inconclusive, GLP-1R inv ag 11µM
CCOC(=O)C1(CCOC)CCN(C/C=C/c2ccccc2OC)CC1	none
COc1ccc(N2CCN(S(=O)(=O)CCNC(=O)Cc3ccc(-c4ccccc4)cc3)CC2)cc1	PTHR1 agonist 28µM (no result: GLP-1R agonist)
COc1cc(/C=C/c2ccc3c(Br)cc(Br)c(O)c3n2)ccc1O	GLP1R cytotox inconclusive, GLP-1R inv ag 7.9µM
CCc1nc2c(OCc3ccc(F)cc3)cccn2c1N(C)C(=O)C(C)C	none
CCOc1ccc(NC(=S)N2CCC(c3ccc(C)cc3)C2)cc1 (configuration not stated)	GLP-1R inv ag 10µM
Cc1ccc(Cl)cc1-n1ncc2c(NCCc3ccccc3)ncnc21	GLP-1R inv ag inconclusive (no result: GLP-1R agonist)
Cc1ccc(NC(=O)C2C(c3ccccc3)C2(Cl)Cl)c(C)c1 (configuration not stated)	GLP-1R inv ag 11µM
Cc1c(Cl)ccc2sc(N3CCN(C(=O)c4ccco4)CC3)nc12	none (no result: GLP-1R agonist)
O=C(/C=C/c1cn(-c2ccccc2)nc1-c1cccc(Cl)c1)N1CCN(c2ccccn2)CC1	GLP-1R inv ag 7.08µM
COC(=O)N/N=C/c1cn(Cc2ccc(F)cc2)c2ccccc12	GLP-1R inv ag 7.94µM
CCCCC(=O)Nc1ccc2c(c1)nc(CN1CCN(C(=O)OCC)CC1)n2C	none
Cc1ccc(Nc2c(-c3ccccc3O)nc3ncccn23)cc1	GLP-1R inv ag 10µM
O=c1[nH]c(=O)c2nc(-c3ccc(Cl)cc3)cnc2[nH]1	PTHR1 agonist 14.1µM
Cc1ccc(C(C(=O)NC2CCCC2)N(C(=O)Cc2cccs2)c2ccc(C)c(C)c2)o1 (configuration not stated)	GLP-1R inv ag 10µM
O=C(NC1CC(=O)N(c2cccc(F)c2)C1)c1ccc(S(=O)(=O)N2CCCC2)cc1 (configuration not stated)	none (no result: GLP-1R agonist)
NCC12CC3CC(C1)CC(c1ccc(Cl)cc1)(C3)C2	GLP1R cytotox inconclusive, GLP-1R inv ag inconclusive
COCCNC(=O)C(c1ccco1)N(C(=O)Cn1nnc2ccccc21)c1ccccc1C (configuration not stated)	GLP-1R inv ag inconclusive
Cc1ccc(S(=O)(=O)N(C)C)cc1NC(=O)COC(=O)/C(=C/c1ccc(F)cc1)c1cccs1	GLP-1R inv ag 10µM
Cc1ccccc1Cn1nc(C)c(NC(=O)c2cc(CC(C)C)on2)c1C	GLP-1R inv ag inconclusive
S=C(Nc1ccc(Cl)cc1)NC1CC2CCCC(C1)N2C1CC1 (configuration not stated)	GLP-1R inv ag inconclusive
CC(C)(C)OC(=O)NCCCC[C@H](NC(=O)c1nc[nH]c1C(=O)N[C@@H](CCCCNC(=O)OC(C)(C)C)C(=O)OC(C)(C)C)C(=O)OC(C)(C)C	GLP-1R inv ag inconclusive
COc1ccccc1CNC(=O)c1cnc(N(C)C)nc1	none (no result: GLP-1R agonist)
COc1ccccc1Cc1c(C2CCCCC2)nc2ccc(Cl)cn12	GLP1R cytotox inconclusive, GLP-1R inv ag 3.55µM
Cc1ccc(Nc2nccc(N(C)c3ccc4c(C)n(C)nc4c3)n2)cc1S(N)(=O)=O	none (no result: GLP1R cytotox, GLP-1R inv ag, PTHR1 agonist)
Cc1cc(=O)[nH]c(SCC(=O)N2CCN(C(c3ccccc3)c3ccccc3)CC2)n1	GLP-1R inv ag 5.6µM
CCN(CC)CC(O)Cn1c2ccccc2c2ccccc21 (configuration not stated)	GLP-1R inv ag inconclusive
Cc1cccc(NC(=O)Cn2ccn(-c3ccc4c(c3)OCCO4)c(=O)c2=O)c1	none
CC1=C(C(=O)NC(C)CCc2ccccc2)C2(CCC(C)CC2)OC1=O (configuration not stated)	GLP-1R inv ag 8.9µM
